Screens as filed in PubChem.
Sampled rows, rich in hits. Any-hit rate of the full collection: about 3%.
KCNH2 3.1 inh: inhibitors of human KCNH2 3.1 potassium channel isoform | actives 0.95% (n = 340,000) | activity change, % (tested at about 1.8 µM) | U2OS KCNH2 3.1, thallium flux FluxOr; hits give low values;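 active = maximum activity change below -70%; inconclusive = maximum activity change from -70% to -50%; inactive = maximum activity change above -50%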;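 note: thallium influx rate constant from kinetic fluorescence after stimulation buffer; % is set by controls: 0 for no effect and ±100 for the full control effect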
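Measured as rate of thallium-driven FluxOr signal in transduced U2OS cells carrying the 3.1 channel, read kinetically for 2 min upon stimulation; values are rate constants scaled to DMSO control wells.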
12-LOX inh: inhibitors of human 12S-lipoxygenase ALOX12. purified 12hLO, xylenol orange hydroperoxide absorbance. Potency, µM (doses to about 108 µM), for the others: top-dose activity change, negative = inhibition, usual class: inhibitors. AID 1671190. actives 1.1% (n = 580,000); active = well fitted inhibition curve with a large enough effect; inconclusive = small, poorly fitted or top-dose-only effect, or another doubt; inactive = no such curve, though single readings can be large or run the other way; note: potency is the fitted concentration of half-maximal effect; % is set by controls: 0 for no effect and ±100 for the full control effect
Target sequence (P18054 whole entry, looked up): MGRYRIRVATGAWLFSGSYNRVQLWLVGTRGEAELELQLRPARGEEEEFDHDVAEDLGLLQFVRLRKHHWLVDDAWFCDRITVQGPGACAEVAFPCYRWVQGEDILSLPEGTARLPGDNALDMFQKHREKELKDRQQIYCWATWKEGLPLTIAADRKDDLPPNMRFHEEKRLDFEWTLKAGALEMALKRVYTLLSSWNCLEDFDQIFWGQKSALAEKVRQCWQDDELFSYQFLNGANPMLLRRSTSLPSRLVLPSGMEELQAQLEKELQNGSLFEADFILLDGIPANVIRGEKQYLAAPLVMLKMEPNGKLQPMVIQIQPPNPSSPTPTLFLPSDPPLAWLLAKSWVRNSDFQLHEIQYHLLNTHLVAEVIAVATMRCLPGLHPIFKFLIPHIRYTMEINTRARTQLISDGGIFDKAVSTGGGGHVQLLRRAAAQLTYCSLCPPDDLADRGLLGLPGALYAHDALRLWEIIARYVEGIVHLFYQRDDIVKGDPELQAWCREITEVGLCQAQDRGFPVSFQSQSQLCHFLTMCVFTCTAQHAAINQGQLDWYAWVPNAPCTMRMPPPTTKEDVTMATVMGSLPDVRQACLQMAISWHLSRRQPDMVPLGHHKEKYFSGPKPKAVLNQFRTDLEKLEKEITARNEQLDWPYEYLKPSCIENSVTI
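Purified human 12hLO at 150 nM in 25 mM Hepes, 0.01% Triton X-100, pH 7.0, preincubated 15 min at room temperature with compound. Reaction started with 40 uM arachidonic acid, 30 min at room temperature. Hydroperoxide measured by Fe-xylenol orange, 573/405 nm absorbance ratio.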
hERG WT inh: KCNH2 (human, wildtype) channel inhibition. Q12809. U2OS, BacMam KCNH2, thallium flux FluxOr; hits give low values. activity change, % at 1.84 µM. actives 0.37% (n = 340,000). AID 720551;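 active = maximum activity change below -70%; inconclusive = maximum activity change between -70% and -50%; inactive = maximum activity change above -50%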; note: % is set by controls: 0 for no effect and ±100 for the full control effect
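U2OS cells transduced with wild-type KCNH2 virus are loaded with FluxOr dye for 45 min, and thallium flux is measured in kinetic reads before and after stimulation buffer. Rate constants are normalized to DMSO controls.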
Chronic BCR inh: inhibitors of chronic active B-cell receptor signaling | actives 0.05% (n = 340,000) | ABC-DLBCL IkBa-CBG/CBR reporter, luminescence ratio, 4 h | Potency, µM (titrated, usually from 46.1 µM), inactives show at the highest dose activity change, negative = inhibition, hits mostly inhibitors; active = well fitted inhibition curve with a large enough effect in the signal ratio, with a control signal flat, not every such curve was filed as active; inconclusive = small, poorly fitted or top-dose-only effect, or effect the other way, or a change in a side signal; the % refers to the signal ratio;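 note: potency is the fitted concentration of half-maximal effect; plate controls were basal doxycycline-induced cells for no effect and cells given 10 µM MG132 for full effect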
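Concentration-response series (up to 46 uM) were applied to TMD8 dual-reporter cells for 4 h at 37C with doxycycline. Green/red ratio, after filter-overlap correction, defined %Activity; red signal alone was normalised to basal cells and zero luminescence.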
LDHA block: inhibitors of human lactate dehydrogenase A. purified LDHA, NADH/diaphorase-resazurin fluorescence; hits give low values. activity change, % (values are at about 110 or 230 µM). actives 0.15% (n = 480,000). AID 1347041; in the data active = activity change below about -30%; inconclusive = mostly about -25% to -30%;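 note: plate controls were DMSO wells for no effect and wells without enzyme for full effect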
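LDH5 2 nM; NADH 0.06 mM, pyruvate 0.2 mM; 200 mM Tris pH 7.4, EDTA, Tween-20; 5 min RT. Detection: diaphorase 0.133 mg/mL + resazurin 37 µM, fluorescence ex540/em590 at 0 and 20 min; normalized to enzyme-free and DMSO wells.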
ClpP mod: qHTS Assay for Activators of ClpP. ATP-dependent Clp protease proteolytic subunit (Bacillus subtilis (strain 168)), P80244. purified B. subtilis ClpP, FRET peptide cleavage, 20 min. Potency, µM (doses to about 57.5 µM), for inactives: at the top dose activity change, negative = active. actives 1.9% (n = 340,000). AID 651965, 2013; active = well fitted falling curve with a large enough effect; inconclusive = small, poorly fitted or top-dose-only effect; inactive = no such curve, though single readings can be large or run the other way; note: potency is the fitted concentration of half-maximal effect; the source files actives as falling curves though it sought activators and does not explain the sign; nearly all actives have a fitted effect of over 65% in size
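Purified B. subtilis ClpP, 10 microg/mL final in Tris/HCl pH8 with KCl, BSA, glycerol and Tween-20, cleaved an Abz/nitrotyrosine-quenched decapeptide. Fluorescence (ex 320, em 430) was read at 0 and 20 min at room temperature. Delta was normalized to 5.8 microM ADEP and DMSO/no-enzyme controls.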
Active calls of the source: *; i = inactive; u = inconclusive; x = no result given; [ ] = remark or other dose.

SMILES	KCNH2 3.1 inh	12-LOX inh	hERG WT inh	Chronic BCR inh	LDHA block	ClpP mod
Cn1c(O)c(N=NC(=O)Cc2c[nH]c3ccccc23)c2ccccc21	7	6%	-2	x	-4	3.2µM*
Cc1c(-c2ccccc2)oc2c(C(=O)Nc3ccc(N4CCN(C)CC4)cc3)cccc2c1=O	x	7%	x	x	12	x
NC(=O)c1c(NC(=O)CCCn2cnc([N+](=O)[O-])n2)sc2c1CCCC2	-12	40µM*	-4	3%	4	x
CC(c1nccs1)N(C)C(=O)CCc1nnc(-c2ccc(-c3ccccc3)cc2)o1 (stereo not given)	-161*	-17%	-138*	-11%	-8	4%
CCOC(=O)CSC1=Nc2ccccc2C2=NC(CC(=O)NCc3ccccc3)C(=O)N12 (stereo not given)	-16	10µM*	-1	7%	-1	u
COc1cc(/C=C/c2nc3c(ccc4ccccc43)s2)cc(OC)c1OC	x	u	x	x	10	x
C[S+](=O)([O-])N1CCCC2(C1)C(=NC1CCCC1)NC(=O)N2c1cc(F)cc(F)c1 (stereo not given)	x	89µM*	x	x	x	x
CCOC(=O)c1sc2nc(CC)c3c(c2c1N)CC(C)(C)OC3	x	-1%	x	x	9	x
CCCCN(C(=O)Cc1ccc(S(=O)(=O)N2CCOCC2)s1)c1c(N)n(CCCC)c(=O)[nH]c1=O	-4	-5%	-75*	-1%	0	-2%
CC(Oc1ccc(Br)cc1)c1nc2c3ccccc3nc(=S)n2[nH]1 (stereo not given)	7	3.5µM*	4	u	3	2%
CC(C)(C)C(=O)Nc1cc(S(=O)(=O)Nc2ccc(Cl)cc2)ccc1O	-2	40µM*	-6	5%	-17	x
Cc1c(CC(=O)N2CCCC2)c(=O)oc2c(C)c(O)ccc12	x	-4%	x	x	5	x
O=C1CCCN1CCCNCC(=O)N1c2ccccc2Sc2ccccc21	6	-52%	-2	3%	-41*	-2%
CC(SCCCn1c(=O)c2c(ncn2C)n(C)c1=O)c1ccccc1Cl (stereo not given)	x	13%	x	x	0	x
O=C1c2ccccc2C(c2c[nH]c3ccccc23)N1CCc1ccccc1 (stereo not given)	x	3%	x	x	11	x
Cc1cccc(N2CCN(CC(=O)NC(=O)NCC(F)(F)F)CC2)c1C	x	u	x	x	3	x
COC(=O)c1sc2ccccc2c1N	19	35µM*	-10	-8%	-6	5%
CC1CN(C(=O)Cn2cnc3c2c(=O)n(C)c(=O)n3C)CCO1 (stereo not given)	x	6%	x	x	6	x
Cc1cccc(NC(=O)Cn2nnc(-c3ccc(CN4CCCC4)cc3)n2)c1C	3	0%	-1	-2%	-13	-1%
CCOC(=O)N1CCN(C(=S)NC2CCCCC2)CC1	13	3%	22	u	-2	-6%
COc1ccnc(NCc2cccnc2)c1C#N	6	-12%	6	-4%	-6	32µM*
CC(Oc1ccccc1)c1nc(-c2cccc(Br)c2)no1 (stereo not given)	x	-2%	x	x	0	x
CCOC(=O)C(C#N)C(N)=O (stereo not given)	x	u	x	x	4	x
COc1ccc(N2CCN(c3cc(C)c4ccc(C)cc4n3)CC2)cc1	-102*	-9%	-74*	u	-3	-28%
O=C(NC(=S)NNC(=O)c1ccco1)c1ccc(Br)cc1	10	28µM*	-23	-17%	-4	-2%
SMILES	KCNH2 3.1 inh	12-LOX inh	hERG WT inh	Chronic BCR inh	LDHA block	ClpP mod
CC(=O)Nc1ccc(Sc2ccccc2C(=O)Nc2ccc(F)cc2)cn1	13	-18%	-9	u	-11	x
COc1ccc(-c2noc(CC3CCN(C(=O)C4(c5ccc(OC)cc5)CC4)CC3)n2)cc1	x	-7%	x	x	x	x
Cc1ccsc1-c1nc2ccccc2s1	x	u	x	x	6	x
CCOC(=O)c1c(NC(=O)CSc2nnnn2-c2ccccc2OCC)sc2c1CC(C)(C)NC2(C)C	-81*	-28%	-19	-20%	-2	-1%
CN1C[C@@H](NC(=O)CC(C)(C)CC(=O)O)C[C@H]1c1nc(-c2ccccc2)no1	x	126µM*	x	x	x	x
COc1ccc(-c2cc(-c3ccc4cn[nH]c4c3)cn3cncc23)cc1	x	8.9µM*	x	x	x	x
Fc1ccc(Br)cc1/C=N/Nc1c(Cl)cc(Cl)cc1Cl	x	18µM*	x	x	0	x
Cc1nnc(N2CCCC(C(=O)NCc3ccc(OC(C)C)cc3)C2)c2nn(-c3ccccc3)c(C)c12 (stereo not given)	-82*	u	-9	u	-15	4%
Cn1c2ccc(F)cc2c2ncn(CCN3CCOCC3)c(=O)c21	16	22%	-4	u	-10	u
CCN(CC)C(=O)c1cc(-c2ccccc2OC)on1	-11	-25%	4	u	-1	25µM*
Cc1c(C(=O)NC2CCS(=O)(=O)C2)nnn1-c1ccc(Cl)cc1 (stereo not given)	x	24%	x	x	6	x
Cc1cc(C)cc(C(=O)C(C#N)C(=O)c2cccs2)c1 (stereo not given)	x	u	x	x	0	x
Cc1ccc(C=NNC(=O)c2cc(-c3cccnc3)nc3ccccc23)o1	-10	10µM*	21	-14%	-4	x
COc1ccc(CNC(=O)C(C)Sc2nc3cc(Cl)ccc3n2C)cc1 (stereo not given)	x	u	x	x	-2	x
C(=Nc1cccc2c(N=Cc3ccco3)cccc12)c1ccco1	-2	x	-5	0%	8	4%
CC(C)c1nc2nccc(-c3ccsc3)n2n1	x	-14%	x	x	x	x
Cc1c(Cl)cccc1NC(=S)NCCc1ccc(C(F)(F)F)cc1	5	40µM*	7	-12%	-2	x
COC(=O)C(C)Oc1ccc2c(-c3ccccc3)cc(=O)oc2c1 (stereo not given)	x	9%	x	x	-32*	x
O=C(NC(=S)N1CCN(c2ccc([N+](=O)[O-])cc2Cl)CC1)c1ccco1	-73*	-14%	-29	2%	1	2%
COc1ccc2[nH]c(=O)c(C(c3nnnn3C3CCCC3)N(C)C3CCCCC3)cc2c1 (stereo not given)	-10	-8%	2	5%	1	u
